We go through 23 targets from the supplement of paper PMC10849652.

Of roughly 7,900 targets only a part is listed; those with a hit were picked by preference. About 0.6% of all pairs of compound and target were hits. Unmarked numbers belong to inactive results.

UniProt Q13464, sequence (Q13464 whole entry, looked up): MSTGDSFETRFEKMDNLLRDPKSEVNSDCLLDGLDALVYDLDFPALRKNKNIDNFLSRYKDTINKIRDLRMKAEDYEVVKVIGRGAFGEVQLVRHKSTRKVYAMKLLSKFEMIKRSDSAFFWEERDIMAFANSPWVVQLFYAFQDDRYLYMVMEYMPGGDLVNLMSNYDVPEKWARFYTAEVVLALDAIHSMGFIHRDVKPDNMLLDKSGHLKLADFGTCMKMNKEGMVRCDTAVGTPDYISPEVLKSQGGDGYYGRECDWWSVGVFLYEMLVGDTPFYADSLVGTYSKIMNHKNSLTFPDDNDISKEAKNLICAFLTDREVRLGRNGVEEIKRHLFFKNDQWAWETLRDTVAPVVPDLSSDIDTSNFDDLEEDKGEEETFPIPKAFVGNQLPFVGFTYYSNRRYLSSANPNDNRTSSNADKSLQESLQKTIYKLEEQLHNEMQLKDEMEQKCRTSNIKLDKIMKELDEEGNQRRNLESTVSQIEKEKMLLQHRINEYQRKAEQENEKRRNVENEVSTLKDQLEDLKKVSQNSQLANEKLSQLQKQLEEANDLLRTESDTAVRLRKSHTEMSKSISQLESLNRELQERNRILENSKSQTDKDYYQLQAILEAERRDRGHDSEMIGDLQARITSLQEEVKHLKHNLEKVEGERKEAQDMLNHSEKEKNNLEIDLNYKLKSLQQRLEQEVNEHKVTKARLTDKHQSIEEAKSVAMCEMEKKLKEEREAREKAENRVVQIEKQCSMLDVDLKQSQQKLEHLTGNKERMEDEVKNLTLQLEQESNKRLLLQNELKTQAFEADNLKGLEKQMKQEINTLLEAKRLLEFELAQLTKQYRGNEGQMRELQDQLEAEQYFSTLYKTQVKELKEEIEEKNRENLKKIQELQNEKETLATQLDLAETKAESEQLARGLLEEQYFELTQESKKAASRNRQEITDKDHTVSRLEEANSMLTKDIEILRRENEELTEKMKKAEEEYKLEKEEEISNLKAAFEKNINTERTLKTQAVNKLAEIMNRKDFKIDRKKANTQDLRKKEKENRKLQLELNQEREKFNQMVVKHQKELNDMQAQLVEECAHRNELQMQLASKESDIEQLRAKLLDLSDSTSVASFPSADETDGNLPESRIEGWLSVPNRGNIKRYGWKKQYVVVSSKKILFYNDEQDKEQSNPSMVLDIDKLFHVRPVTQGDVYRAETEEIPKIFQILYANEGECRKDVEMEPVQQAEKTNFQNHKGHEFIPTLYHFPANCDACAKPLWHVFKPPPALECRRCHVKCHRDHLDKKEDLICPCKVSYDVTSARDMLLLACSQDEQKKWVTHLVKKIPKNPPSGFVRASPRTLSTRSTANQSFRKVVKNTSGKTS
UniProt Q06609, sequence (Q06609 whole entry, looked up): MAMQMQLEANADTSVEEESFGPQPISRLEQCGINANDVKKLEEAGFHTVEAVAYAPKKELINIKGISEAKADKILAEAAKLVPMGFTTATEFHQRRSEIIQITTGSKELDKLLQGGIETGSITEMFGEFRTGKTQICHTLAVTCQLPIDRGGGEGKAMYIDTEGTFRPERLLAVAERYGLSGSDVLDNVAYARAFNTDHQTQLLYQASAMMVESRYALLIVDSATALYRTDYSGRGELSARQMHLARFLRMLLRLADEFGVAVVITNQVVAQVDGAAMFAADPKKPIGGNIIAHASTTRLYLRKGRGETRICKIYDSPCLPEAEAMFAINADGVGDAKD
UniProt Q96T51, sequence (Q96T51 whole entry, looked up): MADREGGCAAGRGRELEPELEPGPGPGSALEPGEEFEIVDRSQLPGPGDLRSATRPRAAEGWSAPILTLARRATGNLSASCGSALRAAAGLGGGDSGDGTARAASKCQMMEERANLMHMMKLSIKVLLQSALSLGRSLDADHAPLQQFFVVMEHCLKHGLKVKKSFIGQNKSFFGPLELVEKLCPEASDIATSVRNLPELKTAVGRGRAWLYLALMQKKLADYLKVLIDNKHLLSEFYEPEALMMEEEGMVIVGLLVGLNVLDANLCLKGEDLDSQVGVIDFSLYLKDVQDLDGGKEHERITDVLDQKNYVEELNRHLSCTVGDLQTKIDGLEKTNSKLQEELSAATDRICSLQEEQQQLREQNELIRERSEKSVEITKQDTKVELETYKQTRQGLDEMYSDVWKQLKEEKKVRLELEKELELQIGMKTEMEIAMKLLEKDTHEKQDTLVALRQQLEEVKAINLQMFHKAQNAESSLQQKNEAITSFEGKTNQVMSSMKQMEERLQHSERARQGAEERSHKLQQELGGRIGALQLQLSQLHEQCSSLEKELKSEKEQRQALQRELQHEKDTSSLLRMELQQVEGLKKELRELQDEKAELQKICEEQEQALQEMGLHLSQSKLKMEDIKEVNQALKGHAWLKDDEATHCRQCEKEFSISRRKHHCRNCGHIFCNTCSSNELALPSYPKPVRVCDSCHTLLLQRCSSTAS
UniProt Q9BQY4, sequence (Q9BQY4 whole entry, looked up): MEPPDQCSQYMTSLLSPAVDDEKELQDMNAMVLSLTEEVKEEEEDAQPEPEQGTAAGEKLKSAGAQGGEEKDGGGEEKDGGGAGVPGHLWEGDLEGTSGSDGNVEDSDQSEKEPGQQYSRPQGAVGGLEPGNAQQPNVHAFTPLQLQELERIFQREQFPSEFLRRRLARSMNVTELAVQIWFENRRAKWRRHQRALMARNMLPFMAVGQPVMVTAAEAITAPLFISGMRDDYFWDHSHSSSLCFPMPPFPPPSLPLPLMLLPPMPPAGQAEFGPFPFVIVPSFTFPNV
UniProt P41440, sequence (P41440 whole entry, looked up): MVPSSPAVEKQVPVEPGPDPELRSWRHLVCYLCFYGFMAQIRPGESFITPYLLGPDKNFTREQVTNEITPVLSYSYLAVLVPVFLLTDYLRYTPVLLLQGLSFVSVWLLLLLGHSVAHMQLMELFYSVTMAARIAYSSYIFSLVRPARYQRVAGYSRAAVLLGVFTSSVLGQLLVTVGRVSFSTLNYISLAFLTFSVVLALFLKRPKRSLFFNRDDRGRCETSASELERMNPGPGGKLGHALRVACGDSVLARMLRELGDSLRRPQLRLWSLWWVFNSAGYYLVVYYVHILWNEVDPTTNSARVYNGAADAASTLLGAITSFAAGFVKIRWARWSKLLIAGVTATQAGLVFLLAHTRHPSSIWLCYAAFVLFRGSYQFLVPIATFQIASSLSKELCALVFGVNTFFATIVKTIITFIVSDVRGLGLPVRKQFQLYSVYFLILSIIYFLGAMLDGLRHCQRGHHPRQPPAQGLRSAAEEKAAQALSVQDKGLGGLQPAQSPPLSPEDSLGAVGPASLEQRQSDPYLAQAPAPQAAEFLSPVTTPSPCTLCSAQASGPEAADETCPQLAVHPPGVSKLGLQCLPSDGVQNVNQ
UniProt Q5T160, sequence (Q5T160 whole entry, looked up): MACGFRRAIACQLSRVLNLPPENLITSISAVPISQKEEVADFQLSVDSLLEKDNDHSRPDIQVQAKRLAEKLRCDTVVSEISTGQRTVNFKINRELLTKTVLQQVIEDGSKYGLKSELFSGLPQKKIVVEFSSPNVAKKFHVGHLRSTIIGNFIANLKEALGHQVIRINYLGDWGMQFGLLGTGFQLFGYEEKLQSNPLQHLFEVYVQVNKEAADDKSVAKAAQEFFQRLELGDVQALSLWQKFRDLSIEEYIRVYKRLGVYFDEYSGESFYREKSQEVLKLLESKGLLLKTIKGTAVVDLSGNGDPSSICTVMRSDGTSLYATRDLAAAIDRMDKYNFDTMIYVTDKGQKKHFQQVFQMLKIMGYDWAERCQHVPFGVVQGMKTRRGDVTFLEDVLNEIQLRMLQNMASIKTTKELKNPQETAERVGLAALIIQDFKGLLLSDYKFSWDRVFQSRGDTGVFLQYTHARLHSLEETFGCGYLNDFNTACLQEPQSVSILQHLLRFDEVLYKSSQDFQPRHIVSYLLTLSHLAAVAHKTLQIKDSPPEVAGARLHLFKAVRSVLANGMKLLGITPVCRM
UniProt Q5PRF9, sequence (Q5PRF9 whole entry, looked up): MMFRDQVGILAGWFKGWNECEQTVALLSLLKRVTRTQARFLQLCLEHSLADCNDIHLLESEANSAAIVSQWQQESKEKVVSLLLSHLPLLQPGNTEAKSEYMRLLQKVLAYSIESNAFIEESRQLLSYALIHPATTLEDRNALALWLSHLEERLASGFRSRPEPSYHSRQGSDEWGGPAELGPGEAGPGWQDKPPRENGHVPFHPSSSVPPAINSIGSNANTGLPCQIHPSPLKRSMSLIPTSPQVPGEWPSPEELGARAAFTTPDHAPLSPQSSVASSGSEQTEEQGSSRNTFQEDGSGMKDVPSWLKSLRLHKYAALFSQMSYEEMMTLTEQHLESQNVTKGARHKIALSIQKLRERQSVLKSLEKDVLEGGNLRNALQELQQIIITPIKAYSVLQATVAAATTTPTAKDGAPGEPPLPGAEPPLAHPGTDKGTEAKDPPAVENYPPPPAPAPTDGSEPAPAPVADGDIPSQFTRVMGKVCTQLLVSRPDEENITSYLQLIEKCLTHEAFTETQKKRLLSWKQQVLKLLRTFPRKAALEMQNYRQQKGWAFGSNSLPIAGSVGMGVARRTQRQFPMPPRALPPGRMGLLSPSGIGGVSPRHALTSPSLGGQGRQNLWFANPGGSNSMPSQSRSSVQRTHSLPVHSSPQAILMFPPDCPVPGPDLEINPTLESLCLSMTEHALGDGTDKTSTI
UniProt Q96EU6, sequence (Q96EU6 whole entry, looked up): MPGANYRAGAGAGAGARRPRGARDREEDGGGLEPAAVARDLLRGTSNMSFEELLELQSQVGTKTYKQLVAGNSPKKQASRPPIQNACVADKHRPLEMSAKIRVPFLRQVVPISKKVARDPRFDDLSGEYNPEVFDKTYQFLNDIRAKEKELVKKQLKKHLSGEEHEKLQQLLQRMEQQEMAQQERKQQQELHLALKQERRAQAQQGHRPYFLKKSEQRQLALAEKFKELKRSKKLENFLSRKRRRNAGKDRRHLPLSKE
UniProt O14796, sequence (O14796 whole entry, looked up): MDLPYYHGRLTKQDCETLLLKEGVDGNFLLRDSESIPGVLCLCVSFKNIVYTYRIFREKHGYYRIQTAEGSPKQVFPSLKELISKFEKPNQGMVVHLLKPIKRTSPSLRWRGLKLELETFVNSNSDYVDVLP

Compound in this experiment: CCN(CC)Cc1ccc2cc(COC(=O)Nc3ccc(C(=O)NO)cc3)ccc2c1 [givinostat]
The experiment in a line: log2 fold change, soluble protein after heating vs DMSO (PISA); higher = thermal stabilisation; K562 cells, 10 uM, 30 min; active = over 0.2 and 3.5 SD of the protein, either way, in both replicates (recomputed). The procedure, abridged:
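Soluble protein was defined as the supernatant after 21,000xg for 90 min. It came from K562 cells at 2×10^6 cells/mL given 10 μM compound for 30 min, heated in aliquots for 3 min across 48°C-58°C, pooled, and extracted in PBS with 0.5% NP-40 at 4°C, and was quantified by TMTpro 16plex LC-MS/MS with equalised channel sums. Thermal stability against control samples, from duplicates, is reported as log2 fold change.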
As for RARS2 (UniProt Q5T160), the log2 fold change was -0.037.
As to RRP36 (UniProt Q96EU6), the log2 fold change was 0.
Regarding RCOR1 (UniProt Q9UKL0), the log2 fold change is 0.114.
Regarding RBM48 isoform 2 (UniProt Q5RL73), the log2 fold change is -0.03.
The result for RPS18 (UniProt P62269) reads 0.021; that for RPA3 (UniProt P35244), -0.109; that for RPS6KA3 (UniProt P51812), -0.227.
RHOXF2 (UniProt Q9BQY4): the log2 fold change is 0.05.
Take SCAMP2 (UniProt O15127): the log2 fold change is -0.085.
For SAMD4B (UniProt Q5PRF9), the log2 fold change was 0.201.
As for RNF167 (UniProt Q9H6Y7), the log2 fold change was 0.005.
Turning to SLC19A1 (UniProt P41440), the log2 fold change was 0.007.
With SH2D1B (UniProt O14796), the log2 fold change is -0.028.
With RHOA (UniProt P61586), the log2 fold change was -0.032.
As for RNPEP (UniProt Q9H4A4), the log2 fold change was -0.112.
RAB3IL1 (UniProt E9PK89): the log2 fold change was 0.278.
On to RDH10 (UniProt Q8IZV5), for which the log2 fold change was -0.091.
On to RAF1 isoform 2 (UniProt P04049), for which the log2 fold change is 0.016.
Then RBBP6 (UniProt Q7Z6E9), with 0.043.
On to ROCK1 (UniProt Q13464), for which the log2 fold change was 0.031.
As for RUFY1 (UniProt Q96T51), the log2 fold change was 0.031.
On to SCAMP2 (UniProt H3BUB6), for which the log2 fold change was -0.024.
The result for RAD51 (UniProt Q06609) reads 0.179.
